Assay [1] can be described thus: antimalarial activity against Dd2 strain (AID 2302;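 active = growth inhibition above 50% at the single 2 µM test dose, taken to imply half-maximal potency below 2 µM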;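 note: 0% = DMSO untreated growth and 100% = chloroquine plus artemisinin killed control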). Conditions: P. falciparum Dd2 in RBCs, LDH growth readout, 72 h; at 2 µM; hits give high values.
A short description of assay [2]: human hepatoma cell viability loss – ATP luminescence, cytotoxicity control for P. falciparum antimalarial project, primary screen (AID 2303;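 active = inhibition above 50%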;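 note: 0% = DMSO wells and 100% = digitonin-killed cells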). The note with it: HepG2 viability, 24-48 h, at 10 µM, hits give high values.
The target of assay [3] is L-lactate dehydrogenase (Plasmodium falciparum (isolate CDC / Honduras)) (UniProt Q27743). The experiment in a line: PfLDH activity inhibition – cell lysate, 3D7 strain, counter-screen for P. falciparum growth inhibition project (AID 2304).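 Note: 0% = vehicle and 100% = reference inhibitor.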 The note with it: P. falciparum 3D7 crude extract, LDH APAD/NBT absorbance; at 2 µM; hits give high values. Background: Counterscreens check selectivity or assay interference.
L-lactate dehydrogenase (Plasmodium falciparum (isolate CDC / Honduras)), sequence (Q27743 whole entry, looked up): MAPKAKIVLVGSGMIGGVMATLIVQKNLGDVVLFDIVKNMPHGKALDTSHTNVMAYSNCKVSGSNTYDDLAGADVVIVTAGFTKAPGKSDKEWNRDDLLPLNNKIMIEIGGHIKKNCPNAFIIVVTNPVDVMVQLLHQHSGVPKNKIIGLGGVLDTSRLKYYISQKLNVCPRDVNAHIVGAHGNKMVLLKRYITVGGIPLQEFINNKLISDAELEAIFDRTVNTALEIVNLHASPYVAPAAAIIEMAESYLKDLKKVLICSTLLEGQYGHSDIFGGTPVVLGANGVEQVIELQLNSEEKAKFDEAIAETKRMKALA

A short description of assay [4]: inhibition of 3D7 malaria parasite growth – strain 3D7 (AID 2306).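 Note: 0% = DMSO wells and 100% = chloroquine plus artemisinin control wells.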 Conditions: P. falciparum 3D7 erythrocytic growth, LDH absorbance, 72 h; at 2 µM; hits give high values.
The target of assay [5] is Calcium-dependent protein kinase 1 (Plasmodium falciparum (isolate 3D7)) (UniProt P62344). Kind of assay: PfCDPK1 kinase inhibitors, biochemical, TCAMS library (AID 1159585; cut-off not given, nearly all actives have IC50 up to about 0.98 µM;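 note: inhibitors leave more ATP so luminescence rises with inhibition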). The note with it: recombinant PfCDPK1, Kinase-Glo ATP depletion luminescence. For orientation: Kinase-Glo measures the ATP left after a reaction by luminescence.
Calcium-dependent protein kinase 1 (Plasmodium falciparum (isolate 3D7)), sequence (P62344 whole entry, looked up): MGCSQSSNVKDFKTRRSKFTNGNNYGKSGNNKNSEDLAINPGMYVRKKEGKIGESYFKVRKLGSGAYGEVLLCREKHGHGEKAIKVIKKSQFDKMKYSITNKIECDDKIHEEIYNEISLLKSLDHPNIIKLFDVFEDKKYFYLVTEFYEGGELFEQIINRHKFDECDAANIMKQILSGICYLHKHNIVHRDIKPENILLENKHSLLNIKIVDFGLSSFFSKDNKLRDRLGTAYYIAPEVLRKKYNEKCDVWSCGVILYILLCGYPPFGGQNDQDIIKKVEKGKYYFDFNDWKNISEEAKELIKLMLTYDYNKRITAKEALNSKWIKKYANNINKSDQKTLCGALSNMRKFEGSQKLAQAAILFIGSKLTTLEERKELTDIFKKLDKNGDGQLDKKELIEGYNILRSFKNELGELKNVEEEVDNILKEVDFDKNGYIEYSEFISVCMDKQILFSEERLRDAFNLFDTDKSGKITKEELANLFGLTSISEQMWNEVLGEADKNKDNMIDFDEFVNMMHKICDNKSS
Assay [6] has as its target Plasmodium falciparum protein kinase 6 (PK6, PF3D7_1337100) (UniProt Q8IDW1). Kind of assay: PfPK6 kinase inhibitors, biochemical, TCAMS library (AID 1159586). The note with it: recombinant PfPK6, Kinase-Glo ATP depletion luminescence.
Assay [7] addresses Protein kinase 7 (PK7), Plasmodium falciparum 3D7 (PF3D7_0213400) (UniProt Q7YTF7). The experiment in a line: inhibition of Plasmodium PK7 catalytic activity – biochemical, TCAMS antimalarial set, Kinase-Glo luminescence (AID 1159587). Conditions: recombinant PfPK7, Kinase-Glo ATP depletion luminescence.
The target in assay [8] is Calcium-dependent protein kinase 4 (Plasmodium falciparum (isolate 3D7)) (UniProt Q8IBS5). Kind of assay: PfCDPK4 kinase inhibitors, biochemical, TCAMS library (AID 1159588; cut-off not given, nearly all actives have IC50 up to about 0.91 µM). The note with it: recombinant PfCDPK4, Kinase-Glo ATP depletion luminescence.
Calcium-dependent protein kinase 4 (Plasmodium falciparum (isolate 3D7)), sequence (Q8IBS5 whole entry, looked up): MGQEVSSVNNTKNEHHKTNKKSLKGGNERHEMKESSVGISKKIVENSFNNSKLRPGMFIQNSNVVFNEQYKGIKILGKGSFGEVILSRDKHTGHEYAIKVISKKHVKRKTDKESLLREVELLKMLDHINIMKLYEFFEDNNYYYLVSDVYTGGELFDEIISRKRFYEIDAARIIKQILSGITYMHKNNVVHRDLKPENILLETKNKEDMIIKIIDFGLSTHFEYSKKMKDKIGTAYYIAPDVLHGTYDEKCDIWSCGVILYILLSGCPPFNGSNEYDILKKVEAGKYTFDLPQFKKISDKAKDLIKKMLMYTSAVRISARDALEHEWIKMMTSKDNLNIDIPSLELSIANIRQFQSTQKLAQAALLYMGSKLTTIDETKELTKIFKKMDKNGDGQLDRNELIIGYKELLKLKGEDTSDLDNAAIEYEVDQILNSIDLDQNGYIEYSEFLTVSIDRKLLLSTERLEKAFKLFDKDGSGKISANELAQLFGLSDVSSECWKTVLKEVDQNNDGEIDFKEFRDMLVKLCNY

In PubChem BioAssay one finds growth inhibition, inhibition and outcome data, which are given here for 19 molecules.

A number with no mark means an inactive call. For some assays here: Potency and affinity values are given separately. The source made the active and inactive calls. Unless noted, the rule behind the calls is not given here.

Plasmodium falciparum protein kinase 6 (PK6, PF3D7_1337100), sequence (Q8IDW1 1-305): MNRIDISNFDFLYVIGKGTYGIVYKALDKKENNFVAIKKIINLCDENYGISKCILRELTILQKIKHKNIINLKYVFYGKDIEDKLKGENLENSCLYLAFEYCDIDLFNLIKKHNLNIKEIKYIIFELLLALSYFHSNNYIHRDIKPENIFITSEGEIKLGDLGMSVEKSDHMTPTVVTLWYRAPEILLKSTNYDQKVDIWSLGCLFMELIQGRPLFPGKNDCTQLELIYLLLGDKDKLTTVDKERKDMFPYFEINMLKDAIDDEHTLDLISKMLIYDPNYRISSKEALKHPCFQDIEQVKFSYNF
Protein kinase 7 (PK7), Plasmodium falciparum 3D7 (PF3D7_0213400), sequence (Q7YTF7 1-343): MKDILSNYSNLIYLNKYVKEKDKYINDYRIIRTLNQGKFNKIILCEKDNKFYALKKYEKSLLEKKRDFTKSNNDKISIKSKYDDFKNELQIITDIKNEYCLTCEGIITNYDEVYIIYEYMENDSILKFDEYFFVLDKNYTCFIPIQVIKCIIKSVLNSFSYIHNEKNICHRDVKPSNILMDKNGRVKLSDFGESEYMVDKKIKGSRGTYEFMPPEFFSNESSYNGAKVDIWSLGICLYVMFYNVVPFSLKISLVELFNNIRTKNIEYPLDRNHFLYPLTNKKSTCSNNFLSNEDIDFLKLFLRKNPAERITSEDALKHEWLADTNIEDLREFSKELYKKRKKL

Usually inhibition stands for the drop in the measured response relative to a control, in per cent. As for `CCOC(=O)c1ccc(NC(=O)N[C@@H](Cc2ccccc2)C(=O)NC2CCN(Cc3ccc(OCCCN(C)C)cc3)C2)cc1` (some centres not stated), the growth inhibition is 8% in assay [1] and 91% (active) in assay [4]. Also, the inhibition in assay [2] is 5%; in assay [3] it was 0%. Moreover, the result in assay [5], in assay [6], in assay [7] and in assay [8] was inactive.
As for `O=C(/C=C/c1ccc(Cl)c(Cl)c1)NCCCCCCN1CCN(C(=O)Nc2ccc(Cl)c(C(F)(F)F)c2)CC1`, the growth inhibition in assay [1] was 43%; in assay [4], 99% (active). The inhibition in assay [2] is 47%; in assay [3] it was -6%. The result in assay [5], in assay [6], in assay [7] and in assay [8] was inactive.
On to `O=C(Nc1ccsc1)Nc1cccc(-c2ccc(-c3nc4ccc(C(F)(F)F)cc4[nH]3)cc2)c1`, for which the values for the growth inhibition in assay [1] and in assay [4] were 36% and 99% (active), respectively. Further, the inhibition in assay [2] is 45%; in assay [3], -2%. Further, the outcome in assay [5], in assay [6], in assay [7] and in assay [8] was inactive.
In the case of `Cc1cc(NC(=O)c2coc3cc(F)c(N4C[C@@H](C)N(C)[C@@H](C)C4)cc23)ccc1-n1ccnc1`, the growth inhibition in assay [1] is 42%; in assay [4], 96% (active). Besides, the inhibition in assay [2] was -9%; in assay [3], -3%. In addition, the outcome in assay [5], in assay [6], in assay [7] and in assay [8] was inactive.
In the case of `CCCCCCCN1CC[C@@H](C[C@H](N)Cc2ccnc3ccc(OC)cc23)[C@@H](CC)C1`, the growth inhibition in assay [1] was 51% (active); in assay [4] it was 91% (active). The figures for the inhibition in assay [2] and in assay [3] were 33% and -2%, respectively. Besides, the outcome in assay [5], in assay [6], in assay [7] and in assay [8] was inactive.
Take `CN1CCN(S(=O)(=O)c2cccc(Nc3nccc(N(C)c4ccc5c(c4)nc(NC(=O)c4cccs4)n5C)n3)c2)CC1`: the growth inhibition in assay [1] was 59% (active); in assay [4] it was 99% (active). The inhibition is 25% in assay [2] and -6% in assay [3]. Further, the result in assay [5], in assay [6], in assay [7] and in assay [8] was inactive.
As for `O=C(/C=C/c1ccc(Cl)c(Cl)c1)N1CCC(CCN2CCC(c3nc4ccc(O)cc4[nH]3)CC2)CC1`, the growth inhibition was 60% (active) in assay [1] and 100% (active) in assay [4]. Also, the inhibition is 42% in assay [2] and 4% in assay [3]. Besides, the outcome in assay [5], in assay [6], in assay [7] and in assay [8] was inactive.
With `COc1ccccc1-c1[nH]c2ccccc2c1CN1CCC(c2c(C)cccc2C)CC1`, the growth inhibition in assay [1] is 13%; in assay [4], 96% (active). Also, the inhibition is 49% in assay [2] and 3% in assay [3]. The result in assay [5], in assay [6], in assay [7] and in assay [8] was inactive.
As for `Cc1ccc(NC(=O)c2ccc(Cl)c(Cl)c2)cc1-c1ccc(C(=O)Nc2ccncc2)cc1`, the values for the growth inhibition in assay [1] and in assay [4] were 79% (active) and 99% (active), respectively. The inhibition in assay [2] is 39%; in assay [3], -3%. The result in assay [5], in assay [6], in assay [7] and in assay [8] was inactive.
For the molecule `CN1CCC(Oc2cc(CN3CC[C@H](NC(=O)c4ccc(Cl)c(Cl)c4)C3)ccc2I)C1` (some centres not stated), the values for the growth inhibition in assay [1] and in assay [4] were 24% and 97% (active), respectively. Besides, the results for the inhibition in assay [2] and in assay [3] were 68% (active) and 1%, respectively. Further, the outcome in assay [5], in assay [6], in assay [7] and in assay [8] was inactive.
As to `O=C(N[C@@H](Cc1ccccc1)[C@H](O)CNC1CCc2ccccc2C1)c1cc(C2CCCC2)cc(N2CCCC2=O)c1` (some centres not stated), the growth inhibition in assay [1] was 76% (active); in assay [4], 99% (active). The inhibition in assay [2] is 23%; in assay [3] it was -4%. The result in assay [5], in assay [6], in assay [7] and in assay [8] was inactive.
As for `CCCCNC(=O)C(C)NC(=O)c1ccc(O)c(-c2ccc(Cl)c(Cl)c2)c1` (configuration not stated), the growth inhibition was 8% in assay [1] and 98% (active) in assay [4]. The results for the inhibition in assay [2] and in assay [3] were -5% and 2%, respectively. Moreover, the outcome in assay [5], in assay [6], in assay [7] and in assay [8] was inactive.
`CS(=O)(=O)c1ccc(CNCc2ccc(-c3ccc(-c4nc5ccc(C(F)(F)F)cc5[nH]4)s3)cc2)cc1`: the growth inhibition was 98% (active) in assay [1] and 102% (active) in assay [4]. For the same molecule, the figures for the inhibition in assay [2] and in assay [3] were 49% and -5%, respectively. The result in assay [5], in assay [6], in assay [7] and in assay [8] was inactive.
As to `CC(C)c1ccc(OCC(O)CN(C)C(C)C(O)c2ccccc2)c(Br)c1` (configuration not stated), the growth inhibition was 97% (active) in assay [1] and 95% (active) in assay [4]. Moreover, the inhibition in assay [2] is 36%; in assay [3], -3%. Besides, the outcome in assay [5], in assay [6], in assay [7] and in assay [8] was inactive.
Take `OCCN1CCN(Cc2ccc(-c3cccc(-c4nc5ccc(C(F)(F)F)cc5[nH]4)c3)cc2)CC1`: the growth inhibition in assay [1] is 83% (active); in assay [4] it was 99% (active). Further, the inhibition in assay [2] is 29%; in assay [3], 0%. Further, the result in assay [5], in assay [6], in assay [7] and in assay [8] was inactive.
As to `CCOc1ccccc1CNc1nccc(NCc2ccccc2OC)n1`, the growth inhibition in assay [1] was 66% (active); in assay [4] it was 87% (active). For the same molecule, the figures for the inhibition in assay [2] and in assay [3] were 50% (active) and -2%, respectively. Also, the outcome in assay [5], in assay [6], in assay [7] and in assay [8] was inactive.
Consider `O=C(Nc1cc(F)c(F)c(-c2cccnc2)c1)N1CCc2cc(Cl)c(Cl)cc21`, for which the values for the growth inhibition in assay [1] and in assay [4] were 9% and 94% (active), respectively. Further, the inhibition in assay [2] was 0%; in assay [3] it was 5%. The result in assay [5], in assay [6], in assay [7] and in assay [8] was inactive.
As for `Nc1nccc2ccc(-c3ccnc(NCc4cccnc4)n3)cc12`, the growth inhibition in assay [1] was 95% (active); in assay [4], 101% (active). Moreover, the inhibition is 11% in assay [2] and -3% in assay [3]. The outcome in assay [5], in assay [6], in assay [7] and in assay [8] was inactive.
In the case of `COc1ccccc1/C=C/C(=O)NCCC1CCN(CCCCCNC(=O)/C=C/c2ccc(Cl)c(Cl)c2)CC1`, the results for the growth inhibition in assay [1] and in assay [4] were 0% and 94% (active), respectively. The values for the inhibition in assay [2] and in assay [3] were 34% and -4%, respectively. The result in assay [5], in assay [6], in assay [7] and in assay [8] was inactive.
